This is an account of results in PubChem BioAssay (NCI).

Compounds without any hit were thinned out: in the full panel of roughly 83,000, 20% have a hit.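 Compound tested at a single concentration for 48 hours in 96-well plates; a percent growth value below 10 was scored as active.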 Values without a mark were called inactive. Active and inactive are the calls of the source.

For the experiment, the system named is SK-OV-3 ovarian. As to the kind of experiment: NCI-60 one-dose screen, 48 h (100 = growth as untreated, 0 = no growth, -100 = all killed). As to conditions: 10 µM. The procedure: Growth inhibition of the SK-OV-3 human tumor cell line is measured as a screen for anti-cancer activity. Cells are grown in 96 well plates and exposed to the test compound for 48 hours. Compounds are tested at a single concentration, which is 10^-5 M for most compounds. The reported endpoint is percent growth (GI% or GIPRCNT), where numbers from 0 - 100% represent growth inhibition, and numbers from -100% - 0 represent cell death. For example, a value of 40 represents 60% growth inhibition. A value of 0 means no net growth occurred over the course of the experiment. A value of -40 indicates 40% of cells at the beginning of the experiment died by the end of the experiment. A value of -100 means all cells are dead at the end of the experiment.
NCI-60 Human Tumor Cell Lines Screen was performed using the standard one-dose NCI protocol, which is described in more detail at https://dtp.cancer.gov/discovery_development/nci-60/default.htm.
Compounds with GIPRCNT values below 10 were considered active. Activity score was based on GIPRCNT using the following formula: […]
Score is 0 for GIPRCNT values of 100 or above, 50 for GIPRCNT values of 0, and 100 for GIPRCNT values of -100.
In the case of `N=c1c2c(-c3ccccc3)c(-c3ccccc3)n(Cc3ccccc3)c2ncn1CCCO`, the growth is 70.7%.

With `O=C1NC(=O)c2ncccc21`, the growth is 101%.

As for `Oc1[nH]c2ccc(Cl)cc2c1/C=c1/ccc2c(c1)N=C(c1cc(F)cc(F)c1)N=2`, the growth is 68%.

`COc1cc(-c2cc(/C=C3\C(=O)Nc4cc(Cl)ccc43)[nH]n2)cc(OC)c1OC`: the growth is 74.2%.

As for `COC(=O)C(=C\c1ccc2c(c1)OCO2)/C(=C/c1ccc2c(c1)OCO2)C(=O)OC`, the growth is 105%.

In the case of `Cc1ccc(-c2n[nH]c(=O)c3noc(-c4ccc(C)cc4)c23)cc1`, the growth is 21.4%.

Take `c1ccc2c(-c3nc(N4CCOCC4)c4c5c(sc4n3)CCCCCC5)cccc2c1`: the growth is 111%.

`CCOC(=O)CCC(NC(=O)c1ccc(N)cc1)C(=O)OCC` (stereo not given): the growth was 109%.

For the compound `O=C1/C(=C\c2ccccc2)CN(C(=O)c2ccccc2F)C/C1=C\c1ccccc1`, the growth was 36.6%.

As for `O=C(Nc1ccc(CO)cc1)c1ccccc1Nc1ccnc(C(F)(F)F)c1`, the growth was 101%.

In the case of `COc1cc2nc(Nc3cccc(C(=O)O)c3)nc(N)c2cc1OC`, the growth was 107%.

Take `COc1ccccc1CNCCCN1C(=O)c2ccc3c4c(ccc(c24)C1=O)C(=O)N(CCCN)C3=O`: the growth was 27.3%.

As for `COc1cc2c(cc1OCCCN1CCN(c3ncnc4ccccc34)CC1)N=CC1CCCN1C2=O` (stereo not given), the growth was 19.8%.

As for `CCCCCCNC(=O)Oc1ccc(/C(=C(/CC)Cc2ccccc2)c2ccc(OCCN3CCCCC3)cc2)cc1`, the growth is 86.3%.

For `COc1ccccc1CNCCN1C(=O)c2ccc3c4c(ccc(c24)C1=O)C(=O)N(CCNCc1ccccc1OC)C3=O`, the growth was -79.6% (active).

As for `O=C1/C(=C\c2ccc(Cl)cc2)CN(C(=S)Nc2ccccc2)C/C1=C\c1ccc(Cl)cc1`, the growth was -42.3% (active).

With `COc1ccc(C(=O)/C=C/c2cc(-c3cc(OC)c(OC)c(OC)c3)n[nH]2)cc1`, the growth was 25.7%.

Consider `CN(C)CCCn1c(=O)c2ccccc2c2cnc3[nH]ccc3c21`, for which the growth was 4.51% (active).

On to `CNc1ncc(-c2ccc(C(F)(F)F)cc2)c(NC2CCCCCC2)n1`, for which the growth is 83%.

In the case of `COc1ccc(C2CC(c3ccc(N(C)C)cc3)=NN2c2ccc(S(N)(=O)=O)cc2)cc1` (stereo not given), the growth is 70.3%.

In the case of `CC(C)(Cl)CCC1=C(Cl)C(=O)c2ccccc2C1=O`, the growth was 92.6%.

For the compound `COc1ccc(-c2cc(/C=C3\C(=O)Nc4ccc(Cl)cc43)[nH]n2)cc1OC`, the growth is 94.6%.

As for `CCN(CC)Cc1cc(Nc2ccnc3cc(Cl)ccc23)ccc1OC`, the growth is 102%.

As for `c1ccc([C@H]2CN3CCSC3=N2)cc1`, the growth is 107%.

Regarding `CN1CCC(CNc2cc(C3(C(=O)Nc4cc(C(=O)Nc5ccc(Cl)c(C(F)(F)F)c5)ccc4F)CC3)ncn2)CC1`, the growth was 45.9%.

With `CCCCCC(=O)c1ccc(OCCCN2CCN(C(=O)OCC)CC2)cc1`, the growth is 104%.

For the compound `O=[N+]([O-])c1cccc(N=Cc2ccc3c(c2)OCO3)c1`, the growth is 110%.

Regarding `O=C(Nc1cccc(-n2cc(-c3ccncc3)c(-c3ccc(O)c(Cl)c3)n2)c1)c1cc(C(F)(F)F)cc(C(F)(F)F)c1`, the growth is 87.7%.

Consider `CN1CC[C@@H](c2c(O)cc(O)c3c(=O)cc(-c4ccccc4Cl)oc23)[C@@H](O)C1`, for which the growth was 47.6%.

Consider `O=C1C(c2ccccc2)C2C=CC(C2)N1O` (stereo not given), for which the growth is 106%.

As for `COc1ccc2nc3ccccc3c(NCCNCC(C)O)c2c1` (stereo not given), the growth was -3.44% (active).

Regarding `CS(=O)(=O)Nc1cccc(-c2cc(-c3ccccc3Cl)c(C#N)c(N)n2)c1`, the growth was 22%.

As to `COc1cc(-c2cc(/C=C/C(=O)c3ccc4c(c3)OCO4)[nH]n2)cc(OC)c1OC`, the growth was 99.2%.

As for `Nc1c(C(=O)Nc2ccccc2)sc2nc3c(cc12)CCCC3`, the growth was 24.7%.

On to `COC(=O)C(C(C[N+](=O)[O-])c1ccccc1)=P(c1ccccc1)(c1ccccc1)c1ccccc1` (stereo not given), for which the growth was 95.7%.

On to `C=C(C(=O)c1ccccc1)C(NC(C)(C)C)c1ccccc1` (stereo not given), for which the growth was 67.9%.

`CCC(=O)N1C/C(=C/c2ccc(Cl)cc2)C(=O)/C(=C/c2ccc(Cl)cc2)C1`: the growth was -34.8% (active).

Take `Nc1c(C(=O)Nc2ccccc2)sc2nc3c(cc12)C(O)CCC3` (stereo not given): the growth was 18.7%.

Regarding `COc1cc(/C=C/C(=O)c2ccc(Cl)cc2)ccc1OS(=O)(=O)c1ccc(C)cc1`, the growth was 96.8%.

Turning to `COc1ccc(Cn2c(C(N)=O)cc3c2-c2nc(N)ncc2CCC3)cc1`, the growth is 104%.
